# Bioassay records deposited in PubChem by National Center for Advancing Translational Sciences (NCATS).
# Only some compounds are listed: those with a hit (about 21% of all), similar ones and a draw of the others.
# Pf growth 96h: inhibits malaria parasite growth, 96 h; P. falciparum luciferase reporter growth, 96 h; AID 504834; Potency, µM (highest dose often 28.7 µM), without a hit: top-dose activity change, negative = inhibition, usual class: inhibitors; 320,000 compounds, 6.9% hits; further: potency means the concentration at half of the fitted maximal effect; on the % scale 0 is the no-effect control and ±100 the full control effect
#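 Two parasite generations (96 h, 37 C, 5% CO2) of compound exposure in infected erythrocytes (0.05% parasitemia, 2% hematocrit). Luciferase-reporter P. falciparum; decreased luminescence indicates inhibited growth, aimed at apicoplast-acting delayed death.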
# Shiga inhibitor: Shiga toxin inhibition | 290,000 compounds, 9.2% hits | inhibition, % at 38.7 µM | Vero cells, Shiga toxin protein synthesis inhibition reporter | AID 2315; in the data active means inhibition mostly above about 28%, no sharp cut-off; inactive means mostly below about 43%; further: 0% is about no effect
# HCV inh: blocks hepatitis C virus | Huh7.5.1 HCVcc-Cre infection, luciferase reporter, 44 h | Potency, µM (titrated, usually from 41.8 µM), inactives show at the top dose activity change, negative = inhibition, actives largely listed as inhibitors | 340,000 compounds, 3.4% hits; further: potency means the concentration at half of the fitted maximal effect; on the % scale 0 is the no-effect control and ±100 the full control effect
#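 After 44 h co-culture of compound, cells and HCVcc-Cre (~0.5 moi), substrate is added for 15 min at room temperature and luciferase measured over 15 sec. Cells were seeded at 1,000/well and pre-cultured 4 h.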
# Pf growth 48h: inhibits P. falciparum growth in the first generation, 48 h; Potency, µM (highest dose often 28.7 µM), without a hit: at the highest dose activity change, negative = inhibition, most hits filed as inhibitors; P. falciparum luciferase growth in erythrocytes, 48 h; AID 504832; 310,000 compounds, 5.9% hits; further: potency means the concentration at half of the fitted maximal effect; on the % scale 0 is the no-effect control and ±100 the full control effect
#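 In quantitative HTS format, infected erythrocytes bearing luciferase-reporter parasites were treated for a single generation at 37 C. Luminescence after adding detection reagent served as the growth measure.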
# AMA1-RON2 inh: AMA1-RON2 (P. falciparum) interaction inhibition | AlphaScreen AMA1-biotinylated RON2 peptide binding | Potency, µM (doses to about 58.2 µM), without a hit: at the highest dose activity change, negative = inhibition, hits mostly inhibitors | 360,000 compounds, 0.2% hits;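 further: potency means the concentration at half of the fitted maximal effect; 0% = vehicle wells and -100% = peptide control; nearly all actives have a fitted effect of over 45% in size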
#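 AMA1 (3D7) with his tag at 25 nM final met compounds first, then biotinylated RON2 peptide at 25 nM; detection used donor plus acceptor beads, 10 µg/mL apiece, read by AlphaScreen after 30 min at room temperature.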
# CHX counter: affects cycloheximide protein synthesis inhibition readout, counter-screen. cell reporter, cycloheximide protein synthesis inhibition counterscreen. max response, %. 300,000 compounds, 12% hits. AID 2314; in the data active means max response mostly above about 13%, no sharp cut-off; inactive means mostly below about 14%; further: read at 38.3 µM for the half of the compounds with a filed dose; 0% is about no effect
# Active calls of the source: *; ? = inconclusive; . = not tested or not shown; [ ] = remark or other dose. Unless noted, the call rests on the fitted dose curve; in most records, active means well fitted curve in the direction sought with a large enough effect; inconclusive means small, poorly fitted or top-dose-only effect, or another doubt; inactive means no such curve, though single readings can be large; an effect the other way counts as inactive or inconclusive.
SMILES,Pf growth 96h,Shiga inhibitor,HCV inh,Pf growth 48h,AMA1-RON2 inh,CHX counter
CCOc1cc(N2CCOCC2)c(OCC)cc1NC(=O)c1ccc(=O)n(Cc2ccccc2)n1,?,5,.,5%,.,-4
CCN(CC)CCNC(=O)c1ccc(NC(=O)c2c(C)nn(-c3ccc(F)cc3)c2Cl)cc1,-10%,-12,-26%,?,-10%,-3
C#CCN1C=C(C(=O)OCC)C(C)N(Cc2ccccc2I)S1(=O)=O (configuration not stated),.,.,?,.,0%,.
O=C(O)CCC(=O)N1N=C(c2ccccc2)CC1c1cccs1 (configuration not stated),-12%,6,4%,14%,-6%,1
CC(C)(C)OC(=O)N1CCC(NC(=O)c2nc[nH]c2C(=O)NC2CCN(C(=O)OC(C)(C)C)CC2)CC1,3.7µM*,.,7%,3.7µM*,92%,.
CCC(C)N(C(=O)COC(=O)c1ccc(=O)n(Cc2ccccc2)n1)C1CCS(=O)(=O)C1 (configuration not stated),?,.,9%,45%,8%,.
Cc1cc(OCC(=O)NC(C)c2ccccc2)ccc1[N+](=O)[O-] (configuration not stated),-60%,-4,2%,1%,115%,1
O=C(Nc1sc2c(c1C(=O)O)CCCCC2)c1ccccc1F,-1%,109*,1%,88%,-6%,41*
CCCN(CC(=O)Nc1ccccc1C)C(=O)c1cccc(S(=O)(=O)N2CCc3ccccc3C2)c1,?,12,22µM*,?,-2%,-3
CCOC(=O)NC(N(O)c1cccc(Cl)c1)C(Cl)(Cl)Cl (configuration not stated),-2%,21,10%,4%,-22%,20*
Cc1ccc(S(=O)(=O)N2CCN(C(=O)C3CCN(c4ncnc5sc(C)c(C)c45)CC3)CC2)c(C)c1,.,.,4.5µM*,.,-1%,.
Cc1c(C(=O)N2CCCCC2)c(S(=O)(=O)NCc2ccc(F)cc2)c(C)n1C,-3%,-4,13%,23%,-7%,9
CCOC(=O)c1cnn(-c2nc(-c3ccccc3)cs2)c1C(F)(F)F,77%,28,7%,35%,69%,2
CN1/C(=C/c2cccc[n+]2CCO)Sc2ccccc21,?,-9,-15%,?,-7%,1
CCN(CC)S(=O)(=O)c1cc(C(=O)NC2=NCCS2)ccc1Cl,0%,-2,-20%,.,100%,1
CCOC(=O)[C@@H]1[C@H]2COc3ccccc3[C@H]2N2C(=O)N(c3ccc(C(F)(F)F)cc3)C(=O)[C@]12C,5.2µM*,-4,-21%,10µM*,-7%,-3
COc1cccc(CN2CCC(C(=O)NC(C)c3cccc4ccccc34)CC2)c1 (configuration not stated),.,.,.,.,1%,.
CC(C)(C)C(=O)OCc1nc(-c2ccc(F)cc2)cs1,-3%,92*,-16%,139%,4%,42*
C=CCn1c(SCc2ccccc2C#N)nnc1-c1cc(Br)ccc1O,-1%,3,-8%,2.3µM*,24%,-5
Cc1cc(O)ccc1Nc1cc(-c2cccc(N)c2)ncn1,.,.,.,.,-1%,.
CCC(NC(=O)c1cc(COc2ccc(OC)cc2Cl)on1)c1ccncc1 (configuration not stated),?,63,?,11%,-4%,64*
CC(C)CNc1c2c(nc3ccccc13)CCC2,?,-4,?,10µM*,-1%,1
C/C(CC(=O)NC1CCCC1)=N\NC(=O)Cc1cccs1,39%,20,-6%,1%,37%,15*
Cc1cc(C(=O)OCC(=O)c2ccc(Br)s2)c(C)o1,33%,36,.,24%,.,33*
C(=N\N1CCN(Cc2cccc3ccccc23)CC1)/c1cccs1,29%,21,6%,-12%,?,-2
c1ccc(-c2cn(-c3ccccc3)c3[n+]2CCS3)cc1,?,-6,?,?,-1%,9
CCCN(CCC)C(=O)c1c(C)[nH]c(C(=O)OCC)c1C,4%,2,0%,-7%,.,1
Cc1ccc(NC(=O)CN2CCN(C(=O)c3ccco3)CC2)cc1S(=O)(=O)N(C)C,.,.,-2%,.,-5%[11.6 µM],.
